# Measured values reported in PubChem BioAssay AID651813 (National Center for Advancing Translational Sciences (NCATS), 2012).
# The campaign covered roughly 2,100 compounds. About 1,100 (52%) were called active. Another 27% or so got no clear call; they are omitted. Calls follow the shape of the dose curve; as a rule, active = well fitted inhibition curve with a large enough effect; inconclusive = small, poorly fitted or top-dose-only effect; inactive = no such curve, though single readings can be large or run the other way. The set was probably picked from earlier hits. Some of the results follow.
# Target: DNA dC->dU-editing enzyme APOBEC-3G (Homo sapiens) (UniProt Q9HC16)
# Assay: qHTS for inhibitors of Vif-A3G interactions: Cherry picks counterscreen;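 also: hits raise yellow fluorescence by blocking Vif-driven A3G-eYFP degradation; nearly all actives have a fitted effect of over 70% in size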;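 as to max response: max response given as percent of control signal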
# Conditions: HeLa A3G-eYFP + Vif (tagged APOBEC3G with the HIV-1 protein that degrades it), eYFP fluorescence, 24 h
# Method in brief: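 Readout is eYFP fluorescence (488 nm excitation, 500-530 nm emission) measured on Acumen Explorer after 24 h compound exposure, several concentrations, at 37 deg C. Cells: HeLa stably co-expressing Vif and C-terminally eYFP-tagged A3G; MG132 positive control.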
# Potency is read from the fitted curve at half-maximal effect.
# Sequence of DNA dC->dU-editing enzyme APOBEC-3G (Homo sapiens) (Q9HC16 whole entry, looked up): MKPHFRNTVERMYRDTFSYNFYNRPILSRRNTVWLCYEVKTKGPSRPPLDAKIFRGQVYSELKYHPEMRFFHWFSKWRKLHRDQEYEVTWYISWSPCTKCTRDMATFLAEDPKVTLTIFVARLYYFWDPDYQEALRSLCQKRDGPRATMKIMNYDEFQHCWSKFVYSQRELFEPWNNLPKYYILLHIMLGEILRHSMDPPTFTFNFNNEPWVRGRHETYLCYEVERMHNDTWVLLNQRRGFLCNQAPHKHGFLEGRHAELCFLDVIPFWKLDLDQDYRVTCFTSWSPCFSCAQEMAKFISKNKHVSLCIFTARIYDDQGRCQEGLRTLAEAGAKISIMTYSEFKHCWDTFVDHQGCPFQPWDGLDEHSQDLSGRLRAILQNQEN
Structure (SMILES),Potency,max response
CS(=O)(=O)Nc1ccc(C2=NN(S(=O)(=O)c3ccccc3)C(c3cccs3)C2)cc1 (configuration not stated),20.6 µM (active),
Cc1ccc(-c2nc(SCCOc3ccccc3C)n3[nH]c(=O)cc3n2)cc1,,23% (inactive)
O=C1/C(=C\c2ccc(O)cc2)SC(=S)N1Cc1ccccc1,,39.2% (inactive)
Cc1cc(C(=O)N/N=C/c2ccc(C)o2)c2ccccc2n1,4.98 µM (active),
Cc1ccc(N2C(=O)CS/C2=C(\C(Cl)=C(Cl)Cl)[N+](=O)[O-])cc1,,1.1% (inactive)
C/C(CC(=O)NCc1ccc(Cl)cc1)=N\NC(=O)COc1ccc(C)cc1Br,14 µM (active),
COc1cccc(C2=CC(c3ccccc3)n3nnnc3N2)c1 (configuration not stated),8.86 µM (active),
COc1ccc(N=Cc2sc(O)c3ccccc23)cc1,3.96 µM (active),
O=C(NCCC1=CCCCC1)C1CCC(CNc2nc(=S)[nH]c3ccccc23)CC1 (configuration not stated),,-2.72% (inactive)
CCN(CC)c1ccc(/C=C2\C(=N)N3N=C(CC(=O)N4CCOCC4)SC3=NC2=O)cc1,1.58 µM (active),
CSc1ccccc1NC(=O)COC(=O)/C=C/c1ccco1,,-23.9% (inactive)
CNC(=S)N/N=C(\C)c1ccc(Cl)s1,,0.869% (inactive)
COc1ccc(/C=N/NC(=O)c2cc(OC)c(OC)c(OC)c2)cc1CN1CCc2cc(OC)c(OC)cc2C1C (configuration not stated),12.5 µM (active),
N#C/C=C/N1CCN(C(=O)c2ccco2)CC1,,-14.7% (inactive)
O=[N+]([O-])c1ccc(N/N=C\c2cccn2-c2ccccc2)nc1,15.8 µM (active),
N#C/C(=C\c1ccc(N2CCCCC2)o1)C(N)=O,15.8 µM (active),
CS(=O)(=O)N(CC(=O)N1CCN(Cc2ccccc2)CC1)c1ccccc1F,,-9.78% (inactive)
Cc1ccc2c(c1)C=CC(C#N)N2C(=O)c1ccccc1 (configuration not stated),4.98 µM (active),
Cc1oc(C)c2c(=O)ccc3c(c12)OC(N)=C(C#N)C3c1ccc(F)cc1 (configuration not stated),,44.8% (inactive)
CCc1cccc2cc3c(N)c(C(=O)Nc4ccc(S(=O)(=O)N5CCCC5)cc4)sc3nc12,5.59 µM (active),
N#Cc1cc2ccccc2nc1SCc1ccccn1,23.1 µM (active),
Cc1ccc(-c2nc3ncccc3o2)cc1NC(=O)c1ccc([N+](=O)[O-])o1,,3.91% (inactive)
COc1cc(OC)cc(C(=O)N/N=C/c2ccc(OC)c(COc3ccc4ccccc4c3)c2)c1,15.8 µM (active),
CC1(C)Cc2ccccc2C2CC(O)C(=O)N21 (configuration not stated),20.6 µM (active),
CC(=O)c1ccc2cccc3c2c1N=CN3C,12.5 µM (active),
Cc1cc(C)cc(NC(=S)NC(=O)C2CC2)c1,,-14.6% (inactive)

Structure (SMILES),Potency,max response
N#Cc1cccc(NC(=O)CSc2ccc3c4c(cccc24)C(=O)c2ccccc2-3)c1,4.61 µM (active),
COc1ccc(NC(=O)c2sc3nc(-c4ccc(OC)cc4)cc(C(F)(F)F)c3c2N)cc1,1.3 µM (active),
COc1ccc(-c2cc(NC=O)c3ncc(-c4ccc(OC)c(OC)c4)n3c2)cc1OC,5.59 µM (active),
C[C@]12CCC[C@H](O1)c1c(cc3c(c1O)C(=O)c1c(O)cc(O)cc1C3=O)O2,16.4 µM (active),
CC1=CC(C)(C)NC(=S)N1c1ccc2ccccc2c1,,5% (inactive)
O=C(NCCc1ccccc1Cl)c1ccc(Cn2c(=O)c3cccn3c3cccnc32)cc1,14.6 µM (active),
COc1ccccc1-c1nnc2sc(-c3cc4ccccc4o3)nn12,1.98 µM (active),
CSc1ccc(C2NC(=O)c3ccccc3N2)cc1 (configuration not stated),11.2 µM (active),
COc1cc2c3nnc(-c4ccc(F)cc4)c-3cn(Cc3ccccc3F)c2cc1OC,20.6 µM (active),
Cc1cc(N2CCCC2)ccc1/C=C1\NC(=S)N(C)C1=O,1.64 µM (active),
CCOC(=O)c1cc2n(c1/N=C/N(C)C)-c1ccccc1C2=O,16.4 µM (active),
CC(=O)N/N=C/c1cc(C(C)(C)C)cc(/C=N/NC(C)=O)c1O,20.6 µM (active),
CCN(CC)c1ccc(/C=C/c2cc(-c3ccccc3)c3ccccc3n2)cc1,1.98 µM (active),
COc1ccccc1-c1c(C#N)c(N)nc2c1CCc1ccccc1-2,6.27 µM (active),
Cc1cccn2c(=O)c3cc(C#N)c(=NC(=O)c4cccs4)n(CCCOC(C)C)c3nc12,,-8.85% (inactive)
COc1ccc(/C=N/NC(=O)c2cc3c(OC)ccc(OC)c3[nH]2)cc1O,4.44 µM (active),
Cn1c(=O)c2cc(NC(=O)NCc3ccccc3)ccc2n1C/C=C/c1ccccc1,15.8 µM (active),
O=C(N/N=C/c1ccc(Cl)cc1)c1cc(-c2cccnc2)nc2ccccc12,2.5 µM (active),
Cc1ccc(NC(=O)c2ccc(NCC3CCCO3)c([N+](=O)[O-])c2)cc1Cl (configuration not stated),20.6 µM (active),
Cc1ccc(/C(C#N)=C\c2ccc(N3CCOCC3)o2)cc1,17.7 µM (active),
COC(=O)C1C2CC3c4[nH]c5cc(OC)ccc5c4CCN3CC2CC(OC(=O)CC(C)=O)C1OC (configuration not stated),20.6 µM (active),
O=C(Nc1ccc([N+](=O)[O-])cc1)C(Cc1ccccc1)N1C(=O)c2cccc3cccc(c23)C1=O (configuration not stated),8.86 µM (active),
CCN(CC)c1ccc(NC(=O)c2cccc(F)c2)c(C)c1,4.98 µM (active),
CCOC(=O)COn1c(=O)c(-c2ccc(Br)cc2)[n+]([O-])c2ccccc21,,4.24% (inactive)
C/C(=N\Nc1nc(C)cc(-c2ccccc2)n1)c1ccc(F)cc1,,-5.07% (inactive)
COc1ccc(N/C=C\C(=O)c2ccc(Br)cc2)cc1OC,18.4 µM (active),
